Experimental data: PubChem BioAssay
Calls of active or inactive are those of the source.

Legend:
[1] = optical density shifts of acrAB sulA E. coli – strain DRC41, OD650, 48 h, E. coli filamentation inducer project, primary screen (AID 1152); settings: higher = more signal, called active from +8 up or from −8 down;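 note: E. coli MC1000 strain DRC41 lacking acrAB efflux pump and sulA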
[2] = probe aLefty1 binding on compound microarray – biochemical, small-molecule microarray, 635/667 nm fluorescence, primary screen (AID 1153); settings: higher = more signal;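 note: score merges spot fluorescence with signal-to-noise ratio from the scanned slide images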
[3] = plasmodial surface anion channel blockers, osmotic lysis – cell-based, P. falciparum Indochina, OD700, 1 h, primary screen (AID 1154); settings: P. falciparum Indochina infected RBC osmotic lysis, higher = more signal, called active from +8 up or from −8 down
[4] = plasmodial surface anion channel blockers, osmotic lysis – cell-based, P. falciparum Indochina, OD700, 2 h, primary screen (AID 1155);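 note: lysis reports solute entry through the parasite surface anion channel PSAC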; settings: P. falciparum Indochina infected erythrocytes, higher = more signal, called active from +8 up or from −8 down
[5] = changes in parasitized red cell lysis, either direction – P. falciparum Indochina, OD700, 3 h, PSAC antagonist project, primary screen (AID 1156); settings: P. falciparum-infected erythrocytes, osmotic lysis, higher = more signal, called active from +8 up or from −8 down
[6] = plasmodial surface anion channel blockers, osmotic lysis – cell-based, P. falciparum Indochina, OD700, 18 h, primary screen (AID 1157); settings: P. falciparum Indochina infected erythrocytes, osmotic lysis OD700, 18 h; higher = more signal, called active from +8 up or from −8 down
[7] = S6 kinase pathway phospho-S6 level changes – cell-based, A549, cytoblot, luminescence, serum-stimulated, primary screen (AID 1158); settings: 5 h, higher = more signal;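 note: serum-stimulated A549 lung adenocarcinoma cells; signal is phosphorylated S6 detected by cytoblot immunostaining with HRP secondary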
[8] = target: NADPH oxidase 2 (Homo sapiens) (UniProt P04839); assay: compounds shifting NOX2 Amplex Red fluorescence – cell-based, HEK293-NOX2, PMA-stimulated, NOX inhibitor project, primary screen (AID 1159); settings: 45 min, higher = more signal, called active from +8 up or from −8 down; note: test concentration not given here
Chain of NADPH oxidase 2 (Homo sapiens) (P04839 whole entry, looked up): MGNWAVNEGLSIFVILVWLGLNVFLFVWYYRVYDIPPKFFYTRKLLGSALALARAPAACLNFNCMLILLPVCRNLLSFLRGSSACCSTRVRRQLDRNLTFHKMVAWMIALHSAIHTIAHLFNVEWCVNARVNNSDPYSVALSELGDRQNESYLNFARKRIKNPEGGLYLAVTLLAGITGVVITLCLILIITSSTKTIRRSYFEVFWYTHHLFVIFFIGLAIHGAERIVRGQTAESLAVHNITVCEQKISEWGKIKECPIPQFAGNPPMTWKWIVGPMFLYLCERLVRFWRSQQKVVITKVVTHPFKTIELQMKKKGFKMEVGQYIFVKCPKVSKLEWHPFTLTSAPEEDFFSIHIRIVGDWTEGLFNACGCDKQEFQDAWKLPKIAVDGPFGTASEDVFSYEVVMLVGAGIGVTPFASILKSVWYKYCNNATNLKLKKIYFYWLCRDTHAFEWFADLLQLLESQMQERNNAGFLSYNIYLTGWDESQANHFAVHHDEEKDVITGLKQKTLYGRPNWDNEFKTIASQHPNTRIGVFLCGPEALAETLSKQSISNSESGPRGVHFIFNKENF

[9] = target: NADPH oxidase 4 (Homo sapiens) (UniProt Q9NPH5); assay: compounds shifting NOX4 Amplex Red fluorescence – cell-based, HEK293-NOX4, tetracycline-induced, NOX inhibitor project, primary screen (AID 1160); settings: HEK293-NOX4, Amplex Red H2O2 fluorescence, 45 min; higher = more signal, called active from +8 up or from −8 down
Chain of NADPH oxidase 4 (Homo sapiens) (Q9NPH5 whole entry, looked up): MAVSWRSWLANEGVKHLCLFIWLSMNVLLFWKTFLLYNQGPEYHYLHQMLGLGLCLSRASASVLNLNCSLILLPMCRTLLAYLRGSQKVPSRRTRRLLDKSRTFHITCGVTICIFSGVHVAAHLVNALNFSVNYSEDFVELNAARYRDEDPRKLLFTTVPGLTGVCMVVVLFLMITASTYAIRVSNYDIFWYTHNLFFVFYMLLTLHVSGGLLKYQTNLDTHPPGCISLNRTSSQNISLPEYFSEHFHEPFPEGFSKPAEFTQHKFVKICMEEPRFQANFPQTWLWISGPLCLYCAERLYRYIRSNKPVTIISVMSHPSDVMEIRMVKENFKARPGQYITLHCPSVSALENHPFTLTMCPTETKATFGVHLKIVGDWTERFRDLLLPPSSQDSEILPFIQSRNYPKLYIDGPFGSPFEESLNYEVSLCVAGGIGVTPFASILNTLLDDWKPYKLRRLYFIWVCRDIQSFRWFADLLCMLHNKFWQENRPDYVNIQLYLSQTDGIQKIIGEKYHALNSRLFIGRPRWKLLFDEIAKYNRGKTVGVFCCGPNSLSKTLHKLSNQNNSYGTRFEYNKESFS

[10] = target: NADPH oxidase 5 (Homo sapiens) (UniProt Q96PH1); assay: compounds shifting NOX5 Amplex Red fluorescence – cell-based, HEK293-NOX5, NOX inhibitor project, primary screen (AID 1161); settings: HEK293-NOX5, ionomycin, 45 min, higher = more signal
Chain of NADPH oxidase 5 (Homo sapiens) (Q96PH1 whole entry, looked up): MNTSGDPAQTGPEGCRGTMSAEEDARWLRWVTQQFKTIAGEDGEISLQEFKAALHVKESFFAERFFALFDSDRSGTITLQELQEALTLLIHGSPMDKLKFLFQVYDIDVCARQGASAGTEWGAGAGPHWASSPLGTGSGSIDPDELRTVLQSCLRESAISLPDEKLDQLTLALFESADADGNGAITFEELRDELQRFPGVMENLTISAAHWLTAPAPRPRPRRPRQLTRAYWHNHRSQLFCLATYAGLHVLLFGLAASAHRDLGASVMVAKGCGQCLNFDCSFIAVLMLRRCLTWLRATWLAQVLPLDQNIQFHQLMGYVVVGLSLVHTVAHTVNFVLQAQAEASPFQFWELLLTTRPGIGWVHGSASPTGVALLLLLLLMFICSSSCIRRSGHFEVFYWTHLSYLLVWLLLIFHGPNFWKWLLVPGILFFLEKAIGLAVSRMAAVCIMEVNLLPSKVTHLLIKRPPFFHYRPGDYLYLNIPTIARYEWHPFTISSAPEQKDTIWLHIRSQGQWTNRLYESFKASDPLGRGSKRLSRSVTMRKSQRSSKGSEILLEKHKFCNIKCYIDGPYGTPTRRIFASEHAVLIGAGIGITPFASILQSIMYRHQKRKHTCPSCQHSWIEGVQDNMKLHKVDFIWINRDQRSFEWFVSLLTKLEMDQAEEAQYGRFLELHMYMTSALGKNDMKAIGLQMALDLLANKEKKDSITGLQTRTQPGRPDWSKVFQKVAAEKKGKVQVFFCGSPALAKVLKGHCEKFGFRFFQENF

[11] = compound effects on lung adenocarcinoma cell viability – A549, calcein-AM fluorescence, 48 h, basal, profiling panel (AID 1162); settings: higher = more signal; note: test concentration not given here
[12] = compound effects on differentiated 3T3-L1 adipocyte viability – cell-based, 3T3-L1 adipocytes, calcein-AM fluorescence, 48 h, basal, profiling panel (AID 1163); settings: 3T3-L1 adipocytes viability, higher = more signal; note: test concentration not given here
[13] = compound effects on hepatocellular carcinoma cell viability – HepG2, calcein-AM fluorescence, 48 h, basal, profiling panel (AID 1164); settings: higher = more signal; note: test concentration not given here
[14] = compound effects on multiple myeloma cell viability – MM1S, calcein-AM fluorescence, 48 h, basal, profiling panel (AID 1165); settings: higher = more signal;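 note: viability of MM1S multiple myeloma cells under basal unstimulated conditions; test concentration not given here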
[15] = calcein-AM signal in unstimulated myeloma cells – cell-based, calcein-AM fluorescence, 48 h, PK04 Diversity Set, profiling panel (AID 1166); settings: RPMI8226 myeloma viability, higher = more signal;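 note: cells grown under basal conditions without added stimulus; test concentration not given here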
[16] = JC-1 mitochondrial signal, unstimulated HepG2 cells – cell-based, JC-1 fluorescence, 24 h, 100 nL compound, profiling panel (AID 1167); settings: HepG2 mitochondrial potential, higher = more signal; note: test concentration not given here
[17] = JC-1 mitochondrial signal, unstimulated adipocytes – cell-based, JC-1 fluorescence, 3T3-L1 adipocytes, 24 h, 100 nL compound, profiling panel (AID 1168); settings: JC-1 mitochondrial fluorescence, higher = more signal, called active from +8 up or from −8 down; note: test concentration not given here
[18] = JC-1 mitochondrial signal, unstimulated myeloma cells – cell-based, JC-1 fluorescence, RPMI8226, 24 h, 100 nL compound, profiling panel (AID 1169); settings: JC-1 mitochondrial potential fluorescence, higher = more signal; note: test concentration not given here
[19] = JC-1 mitochondrial signal, unstimulated MM1S myeloma – cell-based, JC-1 fluorescence, 24 h, 100 nL compound, profiling panel (AID 1170); settings: MM1S mitochondrial potential, higher = more signal; note: test concentration not given here
[20] = resazurin metabolic signal in A549 cells – cell-based, resazurin fluorescence, 24 h, PK04 Diversity Set, profiling panel (AID 1171); settings: A549 viability, higher = more signal, called active from +8 up or from −8 down; note: test concentration not given here

Row | SMILES | z-score [1] | composite z-score [2] | z-score [3] | z-score [4] | z-score [5] | z-score [6] | z-score [7] | z-score [8] | z-score [9] | z-score [10] | z-score [11] | z-score [12] | z-score [13] | z-score [14] | z-score [15] | z-score [16] | z-score [17] | z-score [18] | z-score [19] | z-score [20]
1 | O=C1C2C=CC(C(O)c3ccc4c(c3)OCO4)N(Nc3ccccc3)C2C(=O)N1c1ccccc1 (stereo not given) | -1.27 (inactive) | 0.065 | 0.805 (inactive) | 0.384 (inactive) | 1.15 (inactive) | 1.39 (inactive) | -0.777 | -0.279 (inactive) | 0.756 (inactive) | -1.12 | -0.587 | -0.756 | -0.634 | -0.427 | 0.0871 | -1.47 | -1.19 (inactive) | 0.558 | -0.636 | 0.773 (inactive)
2 | C=CCC(OC(C)=O)[C@@H]1[C@@H](N(Cc2ccc(-c3cccc(C(F)(F)F)c3)o2)C(=O)Cc2ccc(OC)cc2)c2cc(OCCCO)ccc2N1C(=O)Cc1ccc2ccccc2c1 (stereo not given in full) | -0.597 (inactive) | 0.0026 | 0.572 (inactive) | 0.214 (inactive) | 1.83 (inactive) | 0.165 (inactive) | 0.258 | -1.6 (inactive) | -1.4 (inactive) | -1.11 | 0.553 | 1.78 | 0.73 | -0.499 | -1.14 | 1.94 | -0.3 (inactive) | 0.114 | 0.296 | -0.674 (inactive)
3 | COc1cc(CO)cc(I)c1O[C@H]1C=C(C(=O)NCCO)C[C@@H](NCC2CCCCC2)[C@@H]1O | 2.19 (inactive) | -0.313 | 1.35 (inactive) | 0.94 (inactive) | 0.996 (inactive) | 0.183 (inactive) | 1.06 | 0.132 (inactive) | 0.97 (inactive) | 1.04 | 1.31 | 0.13 | 0.407 | -0.235 | 0.893 | 1.25 | -0.328 (inactive) | -0.561 | -1.5 | 0.258 (inactive)
4 | CC=CC(O)C1C=CC2C(=O)NC(=O)C2N1Nc1ccccn1 (stereo not given) | -0.576 (inactive) | -0.0061 | -0.335 (inactive) | -0.0554 (inactive) | 0.0091 (inactive) | 0.998 (inactive) | -0.966 | -1.39 (inactive) | -1.87 (inactive) | -1.74 | 0.0403 | -1.24 | -0.154 | -0.228 | -0.496 | 0.0853 | -0.288 (inactive) | 0.137 | -0.121 | -1.14 (inactive)
5 | CCN(CC)c1ccc(N2CC=CC34O[C@@H]5C=CCCOC(=O)C5[C@H]3C(=O)N(CCO)[C@@H]4C2=O)cc1 (stereo not given in full) | 0.286 (inactive) | -0.155 | 1.03 (inactive) | 0.537 (inactive) | 0.836 (inactive) | 0.159 (inactive) | -0.616 | 0.697 (inactive) | -0.513 (inactive) | 1.11 | -0.126 | 1.11 | -0.618 | 0.766 | -0.073 | -0.178 | 0.0903 (inactive) | 0.277 | 0.639 | -0.0198 (inactive)
6 | C=C(COC)C(=O)CC[C@@H](OC(=O)c1cccnc1)c1ccccc1OCCO | 0.0001 (inactive) | -0.106 | 21.2 (active) | 2.88 (inactive) | 0.793 (inactive) | 0.65 (inactive) | -0.347 | -2.12 (inactive) | -0.369 (inactive) | -1.4 | -0.0755 | 0.46 | -1.16 | -3.38 | -3.82 | -0.758 | 1.08 (inactive) | -0.67 | -2.43 | 0.1 (inactive)
